From PubChem BioAssay (Tox21) come the findings set out here.

Assay [1] can be described thus: qHTS assay to identify small molecule antagonists of the sonic hedgehog signaling (Shh) pathway (AID 1259369). Also: nearly all actives have a fitted effect of over 45% in size. Also: potency is read from the fitted curve at half-maximal effect. An outline of the steps:
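Inhibition of Shh signalling is measured as reduced Gli1-response-element firefly luciferase output in an NIH/3T3-derived stable reporter clone stimulated with conditioned medium for 24hr.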
(qHTS replaces the single test concentration by a dilution series.)

The nature of assay [2]: qHTS assay to identify small molecule agonists of the androgen receptor (AR) signaling pathway in the presence of an antagonist - cell viability counter screen (AID 1259379; active = well fitted curve in the direction sought with a large enough effect in the repeat runs; an effect the other way counts as inactive or inconclusive; also: nearly all actives have a fitted effect of over 25% in size; also: potency is read from the fitted curve at half-maximal effect). A digest of the protocol:
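Fluorescence from CellTiter-Fluor, added after 15 hr and read 1 hr later, gave cell viability. Cells were MDA-kb2 exposed to compounds (15 concentrations) in the presence of 3.0uM nilutamide at 37C, 0% CO2.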

In assay [3] the target is Androgen receptor (Homo sapiens) (UniProt P10275). As to the kind of experiment: qHTS assay to identify small molecule agonists of the androgen receptor (AR) signaling pathway in the presence of an antagonist (AID 1259381). Also: nearly all actives have a fitted effect of over 15% in size. An outline of the steps: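 Cells are MDA-kb2 (human breast carcinoma, MMTV-luc, AR/GR responsive). Nilutamide is present at 3.0uM final throughout; compounds are added at 15 concentrations and incubated 16hr at 37C before ONE-Glo luminescence detection.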

A short description of assay [4]: qHTS assay to identify small molecule antagonists of the estrogen receptor beta (ER-beta) signaling pathway - cell viability counter screen (AID 1259382; active = well fitted curve in the direction sought with a large enough effect in the repeat runs; an effect the other way counts as inactive or inconclusive; also: nearly all actives have a fitted effect of over 55% in size; also: potency is read from the fitted curve at half-maximal effect). A digest of the protocol:
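Following a 6 hr plating period, HEK293T cells carrying a UAS-driven beta-lactamase reporter under ER-beta control received compounds and 1nM E2 (final). After 16 hr at 37C and 2 hr substrate loading, CellTiter-Glo luminescence indicated viability.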

In assay [5] the target is Estrogen receptor (Homo sapiens) (UniProt P03372). As to the kind of experiment: qHTS assay to identify small molecule agonists of the estrogen receptor alpha (ER-alpha) signaling pathway in the presence of an antagonist (AID 1259383). Also: top concentration of the series differs between compounds; nearly all actives have a fitted effect of over 15% in size. A digest of the protocol:
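Cells are hormone-deprived for 5 days (charcoal-stripped FBS, no phenol red), plated for 24hr, spiked with 10.0nM ICI-182,780, then dosed at 15 concentrations. After 22hr at 37C, ONE-Glo luminescence reports ERE-luciferase activity.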

Assay [6] in a line: qHTS assay to identify small molecule agonists of the estrogen receptor beta (ER-beta) signaling pathway - cell viability counter screen (AID 1259380; active = well fitted curve in the direction sought with a large enough effect in the repeat runs; an effect the other way counts as inactive or inconclusive; also: nearly all actives have a fitted effect of over 30% in size; also: potency is read from the fitted curve at half-maximal effect). A digest of the protocol: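 Same-well viability counter screen. Cells: ER-beta-UAS-bla HEK293T, plated 6 hr before compound, in 2% charcoal-stripped FBS. Compound exposure 16 hr, 37C; viability by CellTiter-Glo luminescence after 30 min at room temperature.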

Assay [7] deals with Thyrotropin receptor (Homo sapiens) (UniProt P16473). As to the kind of experiment: qHTS assay to identify small molecule antagonists of the thyroid stimulating hormone receptor (TSHR) signaling pathway (AID 1259385). Also: nearly all actives have a fitted effect of over 20% in size. Also: potency is read from the fitted curve at half-maximal effect. A digest of the protocol: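 Antagonist mode: compound-treated TSHR-expressing HEK293 cells were stimulated with 1.5 ng/mL TSH (final) in presence of Ro20-1724 for 30 min at RT. HTRF cAMP detection after 1 h; each compound tested at 15 concentrations, triplicate.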

Assay [8] is described as follows: qHTS assay to identify small molecule agonists or antagonists of the thyroid stimulating hormone receptor (TSHR) signaling pathway - wild type cell line counter screen (AID 1259384). Also: potency is read from the fitted curve at half-maximal effect. A digest of the protocol:
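Counter screen in untransfected Hek293: compounds (15-point titration, triplicate) plus phosphodiesterase inhibitor Ro20-1724 added after 18 h plating; 30 min RT. Intracellular cAMP via competitive d2/cryptate immunoassay, 1 h incubation.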

Structures are written as SMILES. Results filed as inconclusive are left out. The source made the active and inactive calls. Unless noted, calls follow the shape of the full dose curve.

Androgen receptor (Homo sapiens), sequence (P10275 whole entry, looked up): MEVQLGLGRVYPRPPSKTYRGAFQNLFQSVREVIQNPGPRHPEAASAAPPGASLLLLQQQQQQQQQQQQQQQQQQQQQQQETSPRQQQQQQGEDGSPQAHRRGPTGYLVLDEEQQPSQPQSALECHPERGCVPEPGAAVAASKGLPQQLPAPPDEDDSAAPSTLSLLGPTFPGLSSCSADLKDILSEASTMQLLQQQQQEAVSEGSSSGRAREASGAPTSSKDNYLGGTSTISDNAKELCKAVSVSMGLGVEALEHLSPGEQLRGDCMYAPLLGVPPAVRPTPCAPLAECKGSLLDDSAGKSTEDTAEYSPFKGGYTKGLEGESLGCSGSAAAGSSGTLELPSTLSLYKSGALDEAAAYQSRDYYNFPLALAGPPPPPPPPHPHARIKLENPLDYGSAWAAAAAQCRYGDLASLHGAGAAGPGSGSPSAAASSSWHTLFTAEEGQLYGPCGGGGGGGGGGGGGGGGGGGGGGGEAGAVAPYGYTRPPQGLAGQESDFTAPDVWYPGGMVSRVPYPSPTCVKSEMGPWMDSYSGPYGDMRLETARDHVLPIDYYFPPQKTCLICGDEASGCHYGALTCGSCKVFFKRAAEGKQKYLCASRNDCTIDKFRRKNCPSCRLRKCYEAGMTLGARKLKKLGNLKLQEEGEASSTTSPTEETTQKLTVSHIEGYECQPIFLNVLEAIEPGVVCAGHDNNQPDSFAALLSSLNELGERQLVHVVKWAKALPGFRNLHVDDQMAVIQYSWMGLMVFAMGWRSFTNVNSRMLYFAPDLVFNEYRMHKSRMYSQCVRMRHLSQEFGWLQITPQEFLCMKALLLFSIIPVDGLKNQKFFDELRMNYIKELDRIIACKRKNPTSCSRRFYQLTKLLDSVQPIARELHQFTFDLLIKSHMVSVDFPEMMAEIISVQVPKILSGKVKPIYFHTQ
Estrogen receptor (Homo sapiens), sequence (P03372 whole entry, looked up): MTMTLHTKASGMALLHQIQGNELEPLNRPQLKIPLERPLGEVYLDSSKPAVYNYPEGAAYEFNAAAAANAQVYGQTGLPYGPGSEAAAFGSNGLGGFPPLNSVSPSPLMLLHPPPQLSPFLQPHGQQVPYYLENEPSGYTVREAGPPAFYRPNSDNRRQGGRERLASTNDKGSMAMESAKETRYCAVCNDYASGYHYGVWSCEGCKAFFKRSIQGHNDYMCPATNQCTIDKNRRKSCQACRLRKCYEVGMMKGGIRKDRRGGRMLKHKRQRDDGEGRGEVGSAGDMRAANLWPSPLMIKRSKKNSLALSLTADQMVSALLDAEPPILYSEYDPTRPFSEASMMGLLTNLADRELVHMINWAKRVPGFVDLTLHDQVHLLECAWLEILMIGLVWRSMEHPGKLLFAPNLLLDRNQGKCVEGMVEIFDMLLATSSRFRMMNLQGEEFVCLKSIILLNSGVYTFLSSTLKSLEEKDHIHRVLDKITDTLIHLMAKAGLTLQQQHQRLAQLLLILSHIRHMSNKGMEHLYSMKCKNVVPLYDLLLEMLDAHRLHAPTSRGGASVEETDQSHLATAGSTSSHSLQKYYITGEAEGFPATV
Thyrotropin receptor (Homo sapiens), sequence (P16473 whole entry, looked up): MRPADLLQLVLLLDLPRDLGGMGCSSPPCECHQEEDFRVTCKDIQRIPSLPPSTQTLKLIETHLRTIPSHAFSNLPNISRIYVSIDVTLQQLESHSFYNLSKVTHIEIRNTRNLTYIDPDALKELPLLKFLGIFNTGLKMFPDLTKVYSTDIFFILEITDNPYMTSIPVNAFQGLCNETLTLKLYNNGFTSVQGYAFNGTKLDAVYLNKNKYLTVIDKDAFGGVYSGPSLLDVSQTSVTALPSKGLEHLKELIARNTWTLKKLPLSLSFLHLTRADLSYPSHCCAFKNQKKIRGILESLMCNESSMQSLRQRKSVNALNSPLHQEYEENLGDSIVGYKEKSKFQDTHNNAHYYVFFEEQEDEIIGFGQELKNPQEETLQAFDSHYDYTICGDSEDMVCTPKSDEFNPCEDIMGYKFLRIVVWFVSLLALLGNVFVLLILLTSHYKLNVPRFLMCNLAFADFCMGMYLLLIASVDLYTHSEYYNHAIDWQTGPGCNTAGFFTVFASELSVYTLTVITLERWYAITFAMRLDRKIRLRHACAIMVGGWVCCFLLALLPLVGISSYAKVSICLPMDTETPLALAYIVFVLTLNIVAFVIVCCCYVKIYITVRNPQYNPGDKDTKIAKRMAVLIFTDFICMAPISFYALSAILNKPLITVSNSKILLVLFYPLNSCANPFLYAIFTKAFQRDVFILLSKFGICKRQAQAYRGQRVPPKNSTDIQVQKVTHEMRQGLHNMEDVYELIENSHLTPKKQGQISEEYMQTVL

Consider `CCO/N=C(\CC)C1=C(O)CC(c2c(C)cc(C)cc2C)CC1=O` (stereo not drawn), for which the Potency in assay [1] is 5.45 µM (active). The Potency entry in assay [2], in assay [3], in assay [4] and in assay [5] was “inactive” throughout.
For the compound `O=[N+]([O-])c1cc(C(F)(F)F)c(Cl)c([N+](=O)[O-])c1Nc1ncc(C(F)(F)F)cc1Cl`, the Potency in assay [1] was 3.86 µM (active); in assay [2], 6.11 µM (active); in assay [6], 6.86 µM (active); in assay [4] it was 8.63 µM (active); in assay [7], 61.1 µM (active). In addition, in assay [5], the Potency result is “inactive”.
In the case of `O=C(O)[C@H](O)[C@@H](O)C(=O)O`, the Potency result in assay [1], in assay [2], in assay [6], in assay [4] and in assay [5] was “inactive” in each case.
Take `CCC(OC(C)=O)C(CC(C)NC)(c1ccccc1)c1ccccc1` (stereo not drawn): the Potency in assay [1] is 30.9 µM (active); in assay [2] it was 49 µM (active); in assay [4], 54.9 µM (active). For the same compound, the Potency result in assay [3], in assay [5] and in assay [8] was “inactive” in each case.
For the compound `CC(=O)[O-].CC(=O)[O-].O.O.O.[Pb+2]`, the Potency entry in assay [1], in assay [2], in assay [6] and in assay [4] was “inactive” each time.
Take `CC(O)C(=O)[O][Hg][c]1ccccc1` (stereo not drawn): the Potency in assay [1] is 0.0306 µM (active); in assay [2], 6.86 µM (active); in assay [6], 4.86 µM (active); in assay [4], 4.33 µM (active); in assay [8] it was 5.66 µM (active); in assay [7], 54.5 µM (active). In assay [5], the Potency result was “inactive”.
For the compound `CCCCn1cc[n+](C)c1.[Cl][Fe-]([Cl])([Cl])[Cl]`, the Potency result in assay [1], in assay [2], in assay [6] and in assay [4] was “inactive” each time.
As for `CNC(C)(C)Cc1ccccc1`, the Potency entry in assay [1], in assay [2], in assay [4] and in assay [7] was “inactive” throughout.
As to `CC[N+]1(CC)CCC(OC(=O)C(O)(c2ccccc2)c2ccccc2)C1` (stereo not drawn), the Potency result in assay [1], in assay [2], in assay [4], in assay [5], in assay [8] and in assay [7] was “inactive” in each case.
With `ClC1(Cl)C2(Cl)C3(Cl)C4(Cl)C(Cl)(Cl)C5(Cl)C3(Cl)C1(Cl)C5(Cl)C24Cl` (stereo not drawn), the Potency result in assay [1], in assay [2], in assay [3], in assay [4], in assay [5] and in assay [7] was “inactive” throughout.
